Measurements as given in ChEMBL document CHEMBL1961873, “Compounds: GSK PKIS; Assays: Nanosyn kinase panel” (2012).

What was measured:
[1] = biological target: Serine/threonine-protein kinase pim-2 (Homo sapiens) (UniProt Q9P1W9); settings: at 1 µM;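 also: each value is a mean of the inhibition measurements against the kinase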
[2] = biological target: Serine/threonine-protein kinase pim-3 (Homo sapiens) (UniProt Q86V86); settings: at 0.1 µM
[3] = biological target: Serine/threonine-protein kinase pim-3 (Homo sapiens) (UniProt Q86V86); settings: at 1 µM
[4] = biological target: T1, MAP kinase-activated protein kinase 5 (Homo sapiens) (UniProt Q8IW41); settings: at 0.1 µM
T1 sequence (whole entry): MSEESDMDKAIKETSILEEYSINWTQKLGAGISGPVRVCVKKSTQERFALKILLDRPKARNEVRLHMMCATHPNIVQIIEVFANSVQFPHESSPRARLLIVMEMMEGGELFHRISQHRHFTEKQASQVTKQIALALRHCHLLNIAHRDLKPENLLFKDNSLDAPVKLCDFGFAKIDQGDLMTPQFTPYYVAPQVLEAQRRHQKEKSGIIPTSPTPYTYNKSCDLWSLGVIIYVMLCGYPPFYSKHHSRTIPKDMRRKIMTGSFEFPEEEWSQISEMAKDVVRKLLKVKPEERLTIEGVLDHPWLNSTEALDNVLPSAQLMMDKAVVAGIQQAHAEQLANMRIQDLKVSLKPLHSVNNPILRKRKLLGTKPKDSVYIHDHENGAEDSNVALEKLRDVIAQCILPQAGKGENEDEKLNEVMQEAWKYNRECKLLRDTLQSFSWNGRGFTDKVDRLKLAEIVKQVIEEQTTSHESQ

[5] = biological target: T1, MAP kinase-activated protein kinase 5 (Homo sapiens); settings: at 1 µM
[6] = biological target: Serine/threonine-protein kinase SIK1 (Homo sapiens) (UniProt P57059); settings: at 0.1 µM
Serine/threonine-protein kinase SIK1 (Homo sapiens), sequence (P57059 whole entry): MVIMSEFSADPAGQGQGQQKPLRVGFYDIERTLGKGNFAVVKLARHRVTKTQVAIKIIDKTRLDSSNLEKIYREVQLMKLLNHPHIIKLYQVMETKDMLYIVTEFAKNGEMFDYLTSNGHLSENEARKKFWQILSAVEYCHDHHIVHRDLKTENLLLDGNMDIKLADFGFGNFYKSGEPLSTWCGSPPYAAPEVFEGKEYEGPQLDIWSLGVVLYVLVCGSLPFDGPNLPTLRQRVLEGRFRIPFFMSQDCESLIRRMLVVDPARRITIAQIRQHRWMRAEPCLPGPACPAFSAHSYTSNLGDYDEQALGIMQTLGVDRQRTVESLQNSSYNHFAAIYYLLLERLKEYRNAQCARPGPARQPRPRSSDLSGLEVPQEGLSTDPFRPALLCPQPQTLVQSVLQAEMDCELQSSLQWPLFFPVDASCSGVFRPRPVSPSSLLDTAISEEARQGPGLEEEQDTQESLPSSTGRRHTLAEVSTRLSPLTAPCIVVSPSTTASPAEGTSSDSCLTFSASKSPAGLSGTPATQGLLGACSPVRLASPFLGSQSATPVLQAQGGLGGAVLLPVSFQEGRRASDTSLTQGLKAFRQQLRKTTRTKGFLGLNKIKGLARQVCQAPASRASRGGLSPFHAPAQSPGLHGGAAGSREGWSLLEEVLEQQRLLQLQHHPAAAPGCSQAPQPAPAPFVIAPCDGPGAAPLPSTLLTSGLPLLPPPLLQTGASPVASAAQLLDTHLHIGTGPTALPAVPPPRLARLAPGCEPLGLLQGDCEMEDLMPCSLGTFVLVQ

[7] = biological target: Serine/threonine-protein kinase SIK1 (Homo sapiens) (UniProt P57059); settings: at 1 µM
[8] = biological target: Serine/threonine-protein kinase SIK2 (Homo sapiens) (UniProt Q9H0K1); settings: at 0.1 µM
Serine/threonine-protein kinase SIK2 (Homo sapiens), sequence (Q9H0K1 whole entry, looked up): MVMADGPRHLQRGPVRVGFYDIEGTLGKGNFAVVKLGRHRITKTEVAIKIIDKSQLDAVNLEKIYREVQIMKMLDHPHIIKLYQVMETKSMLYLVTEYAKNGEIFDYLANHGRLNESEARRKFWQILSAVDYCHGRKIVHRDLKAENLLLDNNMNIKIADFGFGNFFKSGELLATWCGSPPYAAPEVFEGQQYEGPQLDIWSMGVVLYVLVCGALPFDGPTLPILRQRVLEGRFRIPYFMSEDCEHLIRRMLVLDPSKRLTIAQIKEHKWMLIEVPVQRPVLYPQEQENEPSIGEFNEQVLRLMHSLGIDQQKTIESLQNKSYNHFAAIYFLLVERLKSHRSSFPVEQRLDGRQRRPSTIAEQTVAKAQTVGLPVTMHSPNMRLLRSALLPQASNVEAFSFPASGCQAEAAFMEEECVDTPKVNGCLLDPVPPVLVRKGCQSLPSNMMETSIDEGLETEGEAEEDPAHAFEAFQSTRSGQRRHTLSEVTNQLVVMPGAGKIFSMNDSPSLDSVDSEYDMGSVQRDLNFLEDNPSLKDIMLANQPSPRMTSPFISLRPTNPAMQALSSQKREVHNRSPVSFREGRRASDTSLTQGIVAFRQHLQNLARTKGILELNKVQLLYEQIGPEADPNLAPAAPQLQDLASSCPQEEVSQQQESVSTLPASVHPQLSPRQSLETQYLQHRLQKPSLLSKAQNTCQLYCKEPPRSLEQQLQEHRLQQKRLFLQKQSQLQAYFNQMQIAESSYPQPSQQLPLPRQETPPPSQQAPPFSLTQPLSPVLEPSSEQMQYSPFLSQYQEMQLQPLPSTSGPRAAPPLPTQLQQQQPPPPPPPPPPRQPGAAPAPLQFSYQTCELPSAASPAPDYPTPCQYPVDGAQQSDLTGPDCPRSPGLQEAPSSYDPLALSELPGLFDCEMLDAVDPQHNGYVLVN

[9] = biological target: Serine/threonine-protein kinase SIK2 (Homo sapiens) (UniProt Q9H0K1); settings: at 1 µM
[10] = biological target: T2, Serine/threonine-protein kinase TBK1 (Homo sapiens) (UniProt Q9UHD2); settings: at 0.1 µM;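 also: values are the mean TBK1 inhibition, taken from the GSK PKIS screening data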
T2 sequence (whole entry): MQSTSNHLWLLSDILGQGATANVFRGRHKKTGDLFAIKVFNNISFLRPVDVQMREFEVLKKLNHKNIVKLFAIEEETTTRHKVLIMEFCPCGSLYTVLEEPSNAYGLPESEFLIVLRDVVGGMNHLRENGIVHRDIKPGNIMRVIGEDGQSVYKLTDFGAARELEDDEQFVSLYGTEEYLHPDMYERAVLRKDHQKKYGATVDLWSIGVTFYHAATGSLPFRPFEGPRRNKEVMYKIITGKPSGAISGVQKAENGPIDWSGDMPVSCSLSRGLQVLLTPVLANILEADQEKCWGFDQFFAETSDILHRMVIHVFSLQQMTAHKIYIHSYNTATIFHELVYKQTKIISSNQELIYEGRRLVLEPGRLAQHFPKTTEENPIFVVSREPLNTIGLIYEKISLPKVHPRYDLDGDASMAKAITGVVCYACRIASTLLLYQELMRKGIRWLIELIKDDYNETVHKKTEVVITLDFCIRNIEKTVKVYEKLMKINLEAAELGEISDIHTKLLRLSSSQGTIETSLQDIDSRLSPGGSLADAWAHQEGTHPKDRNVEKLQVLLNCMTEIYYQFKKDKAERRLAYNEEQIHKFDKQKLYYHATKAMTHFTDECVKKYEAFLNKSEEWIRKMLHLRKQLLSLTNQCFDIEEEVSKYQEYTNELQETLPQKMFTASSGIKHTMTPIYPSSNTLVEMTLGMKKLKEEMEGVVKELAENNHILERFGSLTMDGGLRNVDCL

Serine/threonine-protein kinase pim-2 (Homo sapiens), sequence (Q9P1W9 whole entry, looked up): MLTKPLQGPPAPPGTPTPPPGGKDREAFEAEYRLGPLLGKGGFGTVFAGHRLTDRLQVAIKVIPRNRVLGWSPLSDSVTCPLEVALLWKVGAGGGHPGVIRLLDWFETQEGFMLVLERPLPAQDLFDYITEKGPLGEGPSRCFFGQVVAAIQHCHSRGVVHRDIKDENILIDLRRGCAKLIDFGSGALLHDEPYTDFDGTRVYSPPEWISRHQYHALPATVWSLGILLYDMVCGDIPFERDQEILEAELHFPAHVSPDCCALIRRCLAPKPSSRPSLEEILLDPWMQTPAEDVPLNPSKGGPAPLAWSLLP

Row | Structure (SMILES) | inhibition [1] [%] | inhibition [2] [%] | inhibition [3] [%] | inhibition [4] [%] | inhibition [5] [%] | inhibition [6] [%] | inhibition [7] [%] | inhibition [8] [%] | inhibition [9] [%] | inhibition [10] [%]
1 | COc1cc(C)c(NC(=O)CN(C)C)cc1Nc1nc(Nc2cccc(F)c2C(N)=O)c2cc[nH]c2n1 | 2.33 | 0.35 | 16.3 | 0.4 | 1.56 | 1.57 | 5.28 | 0.18 | -4.44 | 1.95
2 | COc1ccc(-c2nn3ncccc3c2-c2ccnc(Nc3ccc(Cl)c(C(F)(F)F)c3)n2)cc1 | 0.14 | 1.02 | 2.53 | 1.42 | 1.91 | 2.76 | 5.43 | 5.44 | 1.72 | 0.22
3 | COc1cc2ncn(-c3cc(OCc4ccccc4C(F)(F)F)c(C(N)=O)s3)c2cc1OC | -2.85 | -0.3 | 5.54 | 1.22 | 2.23 | 9.96 | 56.6 | 5.82 | 35.4 | 3.59
4 | Cc1ccc(C(=O)NC2CCCCC2)cc1-c1ccc(C(=O)NCC2CC2)cc1 | 1.66 | 22.2 | -1 | 0.69 | -0.72 | 3.08 | 8.02 | 2.73 | 1.96 | 1.75
5 | O=C1NC(=O)C(c2ccc(Cl)cc2)=C1Nc1ccc(Cl)c(C(=O)O)c1 | 0.1 | 0.19 | -0.33 | -0.91 | -0.59 | -6.41 | -4.82 | -6 | -3.21 | -0.72
6 | Cc1cc(O)cc(C)c1/C=C/c1cncc(-c2nn[nH]n2)c1 | -2.91 | -1.97 | -0.67 | 1.58 | 1.02 | 56.2 | 94.7 | 6.01 | 53.7 | 1.57
7 | CC1=C(C(=O)Nc2ccc3[nH]ncc3c2)C(c2ccc(Cl)c(Cl)c2)CC(=O)N1 (stereo not given) | -1.37 | -0.64 | -1.31 | 0.08 | -1.02 | 6.5 | 2.84 | -0.93 | 2.87 | -0.19
8 | CCn1c(-c2nonc2N)nc2ccncc21 | 0.12 | -0.49 | -1.56 | 0.36 | -0.69 | -0.38 | 8.47 | 5.56 | 3.95 | 2.23
9 | CCn1c(-c2nonc2N)nc2c(N3CCCC3)nccc21 | 0.29 | -0.84 | 1 | -0.99 | -0.15 | -7.25 | -2.47 | -7.08 | -6.02 | -0.24
10 | CC(=O)Nc1cccc(C#Cc2cncnc2Nc2ccc(OCc3cccc(F)c3)c(Cl)c2)n1 | -0.75 | 5.22 | 9.04 | 0.35 | 2.24 | -2.62 | -1.96 | -4.28 | -0.46 | 1.99
11 | O=C1Nc2ccc(C(=O)c3ccco3)cc2C1=Cc1cc(Cl)c(O)c(Cl)c1 | 17.9 | 12 | 53.4 | 1.97 | 8.16 | 4.01 | 10.6 | 10.5 | 6.6 | 4.59
12 | COc1ccc(-c2ccncc2)cc1C(N)=O | -0.52 | -0.49 | 3.33 | 1.23 | 1.1 | 3.59 | 9.53 | 3.27 | 4.53 | 2.55
13 | CCn1c(-c2nonc2N)nc2cnc(Oc3cccc(NC(=O)c4ccc(OCCN5CCOCC5)cc4)c3)cc21 | 0.68 | -1.8 | 2.09 | 0.82 | 1.44 | 4.8 | 10.1 | 8.55 | 13.8 | 0.71
14 | CS(=O)(=O)CCN(CC#N)Cc1ccc(-c2ccc3ncnc(Nc4ccc(OCc5cccc(F)c5)c(Cl)c4)c3c2)o1 | -3.72 | -0.61 | -0.3 | 0.76 | 1.23 | 4.78 | 9.27 | 1.11 | 0.48 | 0.72
15 | Nc1nc(-c2ccc3c(c2)C(=Cc2cc(Br)c(O)c(Br)c2)C(=O)N3)cs1 | 50.1 | 5.73 | 42.7 | -1.39 | -0.3 | – | -3.45 | – | -0.64 | 0.67
16 | CCCN1CCC(Oc2cc(Nc3nc(Nc4cccc(F)c4C(N)=O)c4cc[nH]c4n3)c(OC)cc2Cl)CC1 | 2.68 | 1.54 | 10.5 | -0.3 | -0.07 | -0.37 | 2.28 | -0.16 | -0.62 | -0.35
17 | CN(C)c1cc2c(Nc3ccc4nc(Cc5ccccc5)[nH]c4c3)ncnc2cn1 | 0.97 | – | 2.51 | 1.83 | 2.12 | 5.71 | 10.2 | 8.08 | 7.99 | 2.69

Row | Structure (SMILES) | inhibition [1] [%] | inhibition [2] [%] | inhibition [3] [%] | inhibition [4] [%] | inhibition [5] [%] | inhibition [6] [%] | inhibition [7] [%] | inhibition [8] [%] | inhibition [9] [%] | inhibition [10] [%]
18 | CS(=O)(=O)CCNCc1ccc(-c2ccc3ncnc(Nc4ccc(OCc5ccccc5)c(Cl)c4)c3c2)o1 | 0.98 | 0.47 | 1.74 | 0.46 | 0.34 | 1.53 | 4.15 | -3.07 | -4.01 | 0.47
19 | NC(=O)c1ccc(-c2nc(-c3ccccn3)c(-c3ccc4c(c3)OCO4)[nH]2)cc1 | 0.78 | 0.11 | 0.3 | 0.77 | 1.22 | 3.17 | 5.25 | 7.51 | 11.6 | 2.24
20 | Cc1cccc(-c2n[nH]cc2-c2ccc3ncccc3n2)n1 | -0.16 | -1.47 | -1.14 | 0.08 | 0.05 | -0.73 | 3.97 | 3.18 | 13.8 | -2.48
21 | Fc1cccc(COc2ccc(Nc3ncnc4cc(-c5ccc[nH]5)sc34)cc2Cl)c1 | -2.72 | -0.5 | 1.49 | 0.74 | 0.9 | 3.04 | 8.63 | 3.89 | 7.67 | 2.35
22 | CCn1c(-c2nonc2N)nc2cncc(C(=O)N3CC[C@H](N)C3)c21 | 48.2 | 51.5 | 78.9 | 1.81 | 2.26 | 5.73 | 9.11 | 4.34 | 10.1 | 3.11
23 | Cc1ccc(NC(=O)c2ccnc(N3CCCC3)c2)cc1-c1ccc(C(=O)NCC2CC2)cc1 | -1.68 | -0.52 | 1.15 | 1.02 | 1.69 | 1.07 | 8.28 | 0.28 | 8.6 | 6.98
24 | O=C(Nc1n[nH]c2nc(-c3ccco3)c(Br)cc12)C1CC1 | 0.42 | -1.42 | -2.95 | 0.87 | 0.07 | 2.49 | 5.66 | 3.56 | 5 | 6.52
25 | CS(=O)(=O)Nc1ccc(N/C=C2\C(=O)Nc3ccccc32)cc1 | 0.67 | 0.5 | 2.02 | -0.78 | -0.07 | – | 2.58 | 4.05 | -6.11 | 0.52
26 | NC(=O)c1cccc(Nc2nccc(Nc3cccc4[nH]ncc34)n2)c1 | 1.09 | -0.77 | 3.49 | -1.41 | -1 | 14.8 | 68.5 | -4.28 | 32.5 | 0.88
27 | COc1cc2ncn(-c3cc(OCc4ccccc4Cl)c(C(N)=O)s3)c2cc1OC | 4.79 | 1.01 | 8.63 | -0.46 | 0.67 | -2.01 | 28 | 2.69 | 26.6 | 3.64
28 | CCn1c(-c2nonc2N)nc2cncc(C(=O)N3CCNCC3)c21 | -0.88 | 0.06 | 2.39 | 2.77 | 2.41 | 4.86 | 14.2 | 6 | 6.58 | 6.79
29 | CCN1CCC(CC(=O)Nc2n[nH]c3nc(-c4cccs4)c(Br)cc23)CC1 | 1.48 | -0.6 | 5.95 | -1.45 | -0.83 | -7.57 | -6.71 | – | -4.25 | -0.25
30 | CC(C)=Cc1cccc2c1/C(=N/Nc1ccc(S(N)(=O)=O)cc1)C(=O)N2 | 0.68 | 1.74 | 3.98 | 0.48 | 2.48 | 3.24 | 11.2 | 4.69 | 15.5 | 3.78
31 | [O-][S+]1CCN(Cc2ccc(-c3ccc4ncnc(Nc5ccc(OCc6ccccc6)c(F)c5)c4c3)o2)CC1 | 0.23 | -1.55 | -1.98 | 0.41 | -0.19 | 3.06 | 3.96 | 3.09 | 5.38 | 1.1
32 | N#Cc1c(NC(=O)c2cccc3ccccc23)sc2c1CCCC2 | -0.27 | -0.51 | -1.85 | 0.72 | 0.28 | 7.26 | 9.67 | 2.47 | 12.4 | 0.12
33 | O=C1NC(=O)C(c2cccc(Cl)c2)=C1Nc1ccc(O)c(Cl)c1 | 1.76 | -0.02 | 0.87 | -0.23 | -0.79 | -4.1 | 9.22 | -3.06 | 19.8 | 3.62
34 | CCCN1CCC=C(c2ccc(Nc3nc(Nc4ccccc4C(N)=O)c4cc[nH]c4n3)c(C)c2)C1 | 4.08 | 2.03 | 12.5 | 1.79 | 5.7 | 5.62 | 9.29 | 2.87 | 8.52 | 3.95
